# Measurements published in ChEMBL document CHEMBL3988442, “University of Dundee, Small-Polar-MMV Screening Library” (2021).
# For part of these data: Entries with a potency or affinity are not part of this list.
# Assays:
# Set-up in all cases: scale not given: direction of the effect not stated beside the values
# [1] = target: Protein translocase subunit SecA (Escherichia coli (strain K12)) (UniProt P10408); assay: Assay to Identify E. coli SecA ATPase Inhibitors; assay type: functional; details: 30 µM
# [2] = target: T1, Ubiquitin-activating enzyme e1, putative (Leishmania donovani (strain BPK282A1)) (UniProt E9BSI1); assay: Leishmania donovani Ubiquitin Activating Enzyme (LdE1); assay type: functional; details: 30 µM
# T1 sequence (whole entry): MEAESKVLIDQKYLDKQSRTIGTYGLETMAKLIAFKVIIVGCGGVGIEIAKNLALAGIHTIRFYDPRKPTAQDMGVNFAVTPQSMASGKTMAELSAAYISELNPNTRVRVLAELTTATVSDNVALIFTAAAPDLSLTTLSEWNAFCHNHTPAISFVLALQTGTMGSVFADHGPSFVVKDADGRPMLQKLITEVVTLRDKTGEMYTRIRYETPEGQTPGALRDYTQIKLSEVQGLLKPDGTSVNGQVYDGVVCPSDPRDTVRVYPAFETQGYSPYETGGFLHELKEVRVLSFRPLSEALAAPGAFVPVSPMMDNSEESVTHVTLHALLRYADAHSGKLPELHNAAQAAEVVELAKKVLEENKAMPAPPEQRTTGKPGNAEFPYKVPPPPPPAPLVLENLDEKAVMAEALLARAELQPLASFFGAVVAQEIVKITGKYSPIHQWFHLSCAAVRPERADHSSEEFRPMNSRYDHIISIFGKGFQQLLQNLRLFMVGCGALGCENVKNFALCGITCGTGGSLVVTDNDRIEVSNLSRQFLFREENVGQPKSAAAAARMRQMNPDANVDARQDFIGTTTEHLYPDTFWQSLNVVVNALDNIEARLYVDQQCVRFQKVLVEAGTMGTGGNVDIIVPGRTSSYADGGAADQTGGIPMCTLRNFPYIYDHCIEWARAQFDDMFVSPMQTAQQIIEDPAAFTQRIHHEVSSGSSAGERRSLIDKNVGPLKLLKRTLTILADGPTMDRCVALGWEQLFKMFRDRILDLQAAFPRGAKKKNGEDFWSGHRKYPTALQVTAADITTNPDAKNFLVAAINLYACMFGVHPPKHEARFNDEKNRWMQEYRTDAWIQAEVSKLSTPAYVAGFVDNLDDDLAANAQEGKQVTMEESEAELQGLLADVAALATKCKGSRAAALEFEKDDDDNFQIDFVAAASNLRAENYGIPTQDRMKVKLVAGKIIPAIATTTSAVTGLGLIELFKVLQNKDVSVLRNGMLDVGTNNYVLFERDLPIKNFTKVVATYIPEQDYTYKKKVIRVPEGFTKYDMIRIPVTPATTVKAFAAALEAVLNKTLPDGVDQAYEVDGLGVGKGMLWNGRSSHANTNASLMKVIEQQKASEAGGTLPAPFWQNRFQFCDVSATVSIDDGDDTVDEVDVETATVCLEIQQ
# [3] = target: AMP-activated protein kinase, AMPK (Homo sapiens) (UniProt P54646+O43741+P54619+Q9UGJ0+Q9Y478+Q13131+Q9UGI9); assay: AMP-dependent Kinase enzyme assay. An in vitro enzyme assay that detects ADP turnover that is directly proportional to AMPK activity. This uses naive AMPK that is activated during the assay with MK-8722; assay type: functional; details: 30 µM
# [4] = target: Sialic acid-binding Ig-like lectin 9 (Homo sapiens) (UniProt Q9Y336); assay: Hs-Siglec9 ALPHAscreen SOP 20170721; details: 10 µM
# Trypanosoma cruzi = assay: Trypanosoma cruzi phosphomannomutase and mannose-1-phosphate guanylyltransferase assay; assay type: functional; details: 10 µM
# [5] = target: T2, Arginase-2, mitochondrial (Homo sapiens) (UniProt P78540); assay: in vitro enzyme assay to detect the production of urea directly proportional to the activity of Arginase II; assay type: functional; details: 33.3 µM; further: in the data most compounds retested in dose-response had high values
# T2 sequence (whole entry): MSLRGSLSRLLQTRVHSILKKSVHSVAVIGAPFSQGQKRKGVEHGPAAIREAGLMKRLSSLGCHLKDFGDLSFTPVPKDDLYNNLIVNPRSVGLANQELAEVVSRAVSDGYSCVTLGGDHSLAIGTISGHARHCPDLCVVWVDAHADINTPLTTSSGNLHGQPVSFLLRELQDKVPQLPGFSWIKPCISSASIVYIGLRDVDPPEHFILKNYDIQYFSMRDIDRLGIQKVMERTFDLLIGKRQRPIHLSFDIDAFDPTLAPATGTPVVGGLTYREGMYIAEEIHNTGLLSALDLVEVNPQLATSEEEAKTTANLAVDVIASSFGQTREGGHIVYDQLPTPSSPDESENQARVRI
# [6] = target: T3, Proteasome subunit beta (Trypanosoma cruzi) (UniProt O96673); assay: Trypanosoma cruzi proteasome chymotrypsin-like activity (TcProtChymo) assay.; further: in the data most compounds retested in dose-response had high values; assay type: functional; details: 9.37 µM
# T3 sequence (whole entry): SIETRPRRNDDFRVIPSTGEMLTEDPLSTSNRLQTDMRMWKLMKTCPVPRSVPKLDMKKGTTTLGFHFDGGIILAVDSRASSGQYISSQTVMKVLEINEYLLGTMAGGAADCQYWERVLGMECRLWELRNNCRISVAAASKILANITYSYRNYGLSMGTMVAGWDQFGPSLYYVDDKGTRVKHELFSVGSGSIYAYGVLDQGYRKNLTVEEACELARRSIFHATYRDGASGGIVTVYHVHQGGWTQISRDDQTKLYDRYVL
# Homo sapiens = species on record: Homo sapiens; assay: To identify inhibition of the IFN signalling (Jak-Stat) pathway via expression of an eGFP reporter gene under the control of an IFN-stimulated response element (ISRE) containing MxA promoter.; assay type: functional; details: 30 µM
# [7] = target: T4, Tyrosyl-tRNA synthetase, putative (Trypanosoma cruzi (strain CL Brener)) (UniProt Q4DSP6); assay: Trypanosoma cruzi tyrosyl tRNA synthetase (TcYRS) _High Tyrosine SOP; assay type: functional; details: 30 µM; further: in the data most compounds retested in dose-response had high values
# T4 sequence (whole entry): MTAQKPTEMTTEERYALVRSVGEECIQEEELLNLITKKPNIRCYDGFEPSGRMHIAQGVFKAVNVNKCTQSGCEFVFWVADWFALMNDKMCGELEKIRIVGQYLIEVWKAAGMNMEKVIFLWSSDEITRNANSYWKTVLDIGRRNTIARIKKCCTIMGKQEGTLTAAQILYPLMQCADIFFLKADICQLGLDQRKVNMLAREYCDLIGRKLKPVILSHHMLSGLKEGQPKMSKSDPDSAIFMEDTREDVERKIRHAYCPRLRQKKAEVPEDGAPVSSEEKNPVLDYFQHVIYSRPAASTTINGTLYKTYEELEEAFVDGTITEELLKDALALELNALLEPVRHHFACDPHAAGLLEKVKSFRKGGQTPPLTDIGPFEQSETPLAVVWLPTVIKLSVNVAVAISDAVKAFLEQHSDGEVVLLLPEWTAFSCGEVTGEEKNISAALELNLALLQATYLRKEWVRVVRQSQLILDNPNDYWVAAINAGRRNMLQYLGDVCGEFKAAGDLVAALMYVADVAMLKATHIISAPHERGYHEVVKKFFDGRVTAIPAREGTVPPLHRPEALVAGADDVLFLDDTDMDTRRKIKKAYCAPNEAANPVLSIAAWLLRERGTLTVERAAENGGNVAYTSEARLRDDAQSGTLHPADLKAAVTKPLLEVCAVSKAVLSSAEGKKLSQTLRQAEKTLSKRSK
# [8] = target: T4, Tyrosyl-tRNA synthetase, putative (Trypanosoma cruzi (strain CL Brener)); assay: Trypanosoma cruzi tyrosyl tRNA synthetase (TcYRS) SOP; assay type: functional; details: 30 µM
# [9] = target: Chromo domain-containing protein 1 (Saccharomyces cerevisiae (strain ATCC 204508 / S288c) (Baker's yeast)) (UniProt P32657); assay: ScCHD-1 Enzyme Inhibition Assay; assay type: functional; details: 30 µM; further: in the data most compounds retested in dose-response had high values
# Sequence of Chromo domain-containing protein 1 (Saccharomyces cerevisiae (strain ATCC 204508 / S288c) (Baker's yeast)) (P32657 whole entry, the tested form may be a part): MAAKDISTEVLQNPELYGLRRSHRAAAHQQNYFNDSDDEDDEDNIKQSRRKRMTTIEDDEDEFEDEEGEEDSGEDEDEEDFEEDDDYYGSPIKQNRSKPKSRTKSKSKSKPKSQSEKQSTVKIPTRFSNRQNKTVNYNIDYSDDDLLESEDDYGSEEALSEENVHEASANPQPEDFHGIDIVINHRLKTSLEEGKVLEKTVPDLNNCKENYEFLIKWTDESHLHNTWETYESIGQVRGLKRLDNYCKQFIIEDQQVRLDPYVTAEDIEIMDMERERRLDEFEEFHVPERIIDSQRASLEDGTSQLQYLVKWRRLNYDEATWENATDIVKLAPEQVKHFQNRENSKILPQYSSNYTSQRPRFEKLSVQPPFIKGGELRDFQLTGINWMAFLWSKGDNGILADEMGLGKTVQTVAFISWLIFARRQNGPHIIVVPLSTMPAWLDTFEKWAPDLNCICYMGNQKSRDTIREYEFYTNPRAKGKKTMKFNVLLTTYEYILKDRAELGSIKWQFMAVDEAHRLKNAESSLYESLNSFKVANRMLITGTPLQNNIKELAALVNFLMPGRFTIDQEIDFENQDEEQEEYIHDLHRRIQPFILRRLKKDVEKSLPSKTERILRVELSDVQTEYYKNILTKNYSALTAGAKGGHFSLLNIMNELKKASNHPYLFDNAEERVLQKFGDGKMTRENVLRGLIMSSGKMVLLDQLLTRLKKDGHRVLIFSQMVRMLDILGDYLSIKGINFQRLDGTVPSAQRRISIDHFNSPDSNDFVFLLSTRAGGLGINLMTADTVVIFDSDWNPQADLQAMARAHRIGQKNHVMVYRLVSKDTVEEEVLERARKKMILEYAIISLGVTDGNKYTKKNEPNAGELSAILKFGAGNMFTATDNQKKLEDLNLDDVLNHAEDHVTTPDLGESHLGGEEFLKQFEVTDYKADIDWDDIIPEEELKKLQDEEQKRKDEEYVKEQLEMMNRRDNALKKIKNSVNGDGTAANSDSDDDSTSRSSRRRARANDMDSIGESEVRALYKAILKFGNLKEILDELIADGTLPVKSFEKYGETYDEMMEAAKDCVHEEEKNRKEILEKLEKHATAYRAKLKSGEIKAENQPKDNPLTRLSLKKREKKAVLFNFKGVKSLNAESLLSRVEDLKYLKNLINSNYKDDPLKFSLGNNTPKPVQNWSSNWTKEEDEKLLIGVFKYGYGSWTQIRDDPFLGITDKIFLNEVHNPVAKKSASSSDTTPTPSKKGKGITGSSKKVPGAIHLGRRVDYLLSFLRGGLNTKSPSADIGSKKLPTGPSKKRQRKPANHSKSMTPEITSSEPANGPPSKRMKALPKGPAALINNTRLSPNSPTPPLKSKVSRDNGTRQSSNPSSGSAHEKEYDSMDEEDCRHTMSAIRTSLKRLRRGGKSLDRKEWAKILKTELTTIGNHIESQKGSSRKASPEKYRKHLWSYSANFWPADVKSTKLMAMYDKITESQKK
# Sequence of Sialic acid-binding Ig-like lectin 9 (Homo sapiens) (Q9Y336 whole entry): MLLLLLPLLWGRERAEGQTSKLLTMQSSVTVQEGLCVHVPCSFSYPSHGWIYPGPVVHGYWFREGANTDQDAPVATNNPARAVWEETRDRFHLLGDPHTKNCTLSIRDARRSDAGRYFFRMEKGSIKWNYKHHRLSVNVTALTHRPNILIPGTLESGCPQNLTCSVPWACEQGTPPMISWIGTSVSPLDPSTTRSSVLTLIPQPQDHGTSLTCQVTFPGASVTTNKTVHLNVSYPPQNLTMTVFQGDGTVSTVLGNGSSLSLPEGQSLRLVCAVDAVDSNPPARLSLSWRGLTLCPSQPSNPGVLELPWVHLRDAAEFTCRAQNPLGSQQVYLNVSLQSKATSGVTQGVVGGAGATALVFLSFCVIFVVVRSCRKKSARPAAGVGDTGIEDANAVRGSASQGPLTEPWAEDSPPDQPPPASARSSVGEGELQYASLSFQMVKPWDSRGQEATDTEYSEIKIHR
# Sequence of Protein translocase subunit SecA (Escherichia coli (strain K12)) (P10408 whole entry): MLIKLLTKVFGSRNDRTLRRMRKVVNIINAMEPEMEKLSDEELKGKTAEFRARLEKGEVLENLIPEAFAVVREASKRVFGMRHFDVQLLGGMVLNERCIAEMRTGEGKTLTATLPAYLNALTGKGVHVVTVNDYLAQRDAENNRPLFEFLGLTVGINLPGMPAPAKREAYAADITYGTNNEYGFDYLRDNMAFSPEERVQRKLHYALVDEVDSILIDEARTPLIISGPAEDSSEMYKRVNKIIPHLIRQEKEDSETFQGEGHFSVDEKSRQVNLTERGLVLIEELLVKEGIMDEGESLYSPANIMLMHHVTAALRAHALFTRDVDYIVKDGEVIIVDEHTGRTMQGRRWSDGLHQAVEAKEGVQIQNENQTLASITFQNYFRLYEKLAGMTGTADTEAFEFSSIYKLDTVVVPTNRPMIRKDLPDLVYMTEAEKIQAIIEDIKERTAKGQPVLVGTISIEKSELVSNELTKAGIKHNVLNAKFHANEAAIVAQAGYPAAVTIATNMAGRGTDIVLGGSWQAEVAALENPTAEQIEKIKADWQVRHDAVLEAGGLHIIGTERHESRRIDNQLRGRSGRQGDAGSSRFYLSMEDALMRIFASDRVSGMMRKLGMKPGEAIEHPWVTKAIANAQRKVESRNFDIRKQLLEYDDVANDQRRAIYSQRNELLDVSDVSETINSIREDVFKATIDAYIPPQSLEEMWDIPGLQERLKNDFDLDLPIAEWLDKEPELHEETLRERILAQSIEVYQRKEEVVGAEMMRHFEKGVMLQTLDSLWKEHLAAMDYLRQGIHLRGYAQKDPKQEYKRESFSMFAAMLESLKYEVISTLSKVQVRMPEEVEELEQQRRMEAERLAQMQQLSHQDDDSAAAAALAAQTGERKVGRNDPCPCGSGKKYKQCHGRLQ
Structure (SMILES),Percent Effect [1] [%],Percent Effect [2] [%],Percent Effect [3] [%],Percent Effect [4] [%],Percent Effect (Trypanosoma cruzi) [%],Percent Effect [5] [%],Percent Effect [6] [%],Percent Effect (Homo sapiens) [%],Percent Effect [7] [%],Percent Effect [8] [%],Percent Effect [9] [%]
CC(C)Cc1cc(C(=O)NCCc2ccc(S(C)(=O)=O)cc2)[nH]n1,-3.28,2.63,9.53,3.29,3.8,0,12.9,24,0,10.4,-3.35
O=C(CSc1ccncc1)N1C[C@H]2CC[C@@H]1CN(Cc1cccnc1)C2,-4.31,16.4,10.6,8.46,7.05,2.27,6.74,9.78,5.38,15,-4
O=C(c1cc2c(s1)CCC2)N1CCCCC1Cn1cccn1 (stereo unspecified),-4.04,10.8,-1.14,3.35,-5.11,-3.88,-0.539,2.18,4.95,6.1,1.75
O=C(CCCc1ccc(F)cc1)N1C[C@@H](CN2CCOCC2)[C@@H](CO)C1,-3.25,8.22,-1.01,-3.8,-1.57,1.82,13.7,-3.47,7.53,12.5,-5.62
O=C([C@@H]1CCO[C@@H]2CCN(Cc3cccnc3)C[C@H]21)N1CCCCO1,-2.75,14.7,2.91,5.02,-1.57,-6.51,11.5,17.3,4.23,7.69,-7.97
Cc1cc(C[C@@H]2CCC[C@H]2NCc2ccccc2C(F)(F)F)on1,-4.94,1.35,8.14,-0.325,0,2.55,6.4,13.5,2.15,9.09,-10.5
COc1ncccc1CNC(=O)NC1CCOc2ccccc21 (stereo unspecified),-3.57,5.41,-0.164,13.2,5.48,0.185,-4.85,10.6,0,13.4,-3.69
Cc1oc(C(=O)O)cc1S(=O)(=O)Nc1ccc(Cl)c(F)c1,-4.46,0,1.91,3.7,-5.24,2.85,-2.2,27.1,-2.91,-4.88,-4.31
O=C(NCC(Cc1cccc(F)c1)N1CCCC1=O)c1cnccn1 (stereo unspecified),-2.43,2.74,8.47,-6.79,-4.31,3.64,9.94,-2.19,4.3,5,-2.36
Cc1cncc(C2CCCN(C(=O)c3scnc3C)C2)n1 (stereo unspecified),-5.85,1.35,3.8,2.37,0.395,-2.09,7.33,2.09,3.23,11.7,-22.3
CCn1cnnc1CNC(=O)N1CCN(c2cccc(OC)c2)CC1,-4.11,20.8,-7.68,2.16,-3.75,-0.356,12.3,25.9,12.6,14.6,-9.3
N#Cc1ccc(C(=O)N2CCn3c(Cn4cccn4)cnc3C2)cc1,-4.62,2.67,0.576,1.75,-3.86,-57.5,5.98,-6.78,2.08,7.5,-3.56
FC(F)(F)COCCN1CCCC(c2noc(C3CC3)n2)C1 (stereo unspecified),-2.95,5.33,-7.13,6.38,7.3,-0.521,16.7,16.5,3.83,11.1,101
CCS(=O)(=O)c1ccc(N2CCC(NC(C)=O)CC2)cc1,-5.48,2.67,0.562,-0.234,-3.21,-1.04,14.8,24.6,2.73,8.64,-7.72
Cc1ccc(CS(=O)(=O)N2CC[C@H]3[C@H]2CCN3C)cc1,1.22,13.7,-1.19,9.36,6.35,-0.399,14.5,-5.72,6.25,16.1,-5.83
Cc1nc(C(=O)N2CCCC(n3cncn3)C2)cs1 (stereo unspecified),-1.23,-1.27,3.74,3.18,-0.718,2.8,4.63,-1.7,-38.5,5.06,0.874
CCCOc1cc(CNC(=O)Nc2cccnc2N2CCCC2)ccn1,-1.55,-2.7,-14.8,5.9,-1.04,4.81,5.77,6.16,-0.493,3.7,-5.59
CC(Cn1cncn1)NCc1nncn1C1CCCCC1 (stereo unspecified),-0.337,6.94,-10.2,13.3,0.0972,12.4,14.4,-15.2,8.42,15.4,-5.04
Cc1ccccc1CN1CCN(CC(=O)Nc2cccnc2)CC1,-3.14,15.6,-360,-1.61,6.95,3.58,11.1,12.5,4.76,18.8,-2.58
COCCN1C[C@H]2CC[C@@]3(N=C(C)N(CC4CC4)C3=O)[C@H]2C1,-4.99,5.41,1.81,-4.12,-0.391,-0.417,8.71,7.83,6.93,8.54,1.06
CN(CCc1ccccc1)Cc1cc(C(=O)N2CCN(C)C(=O)C2)no1,-3.15,19.2,-1.8,11,1.19,-6.79,19.3,5.79,7.29,23.5,-7.74
